Measured values published in PubChem BioAssay (NCATS).
Results filed as inconclusive are left out. Active and inactive are the calls of the source. The call rests on the fitted dose curve; in most records, active means well fitted inhibition curve with a large enough effect; inconclusive means small, poorly fitted or top-dose-only effect; inactive means no such curve, though single readings can be large or run the other way.

Experiment: qHTS Screen of the MIPE 4.0 Collection Against Ewings Sarcoma (RDES) (AID 1259252); further: nearly all actives have a fitted effect of over 35% in size
Conditions: RD-ES Ewing sarcoma viability, CellTiter-Glo, 48 h; series mostly up to 45.8 µM
Summary of the method: (§1)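 CellTiter-Glo luminescence after 48 h compound exposure (titration) gave viability; percent activity used DMSO-treated cells as no inhibition and medium-only wells as full inhibition. Cells grown in RPMI/5% FBS, dosed 4 h post-seeding.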
Potency means the concentration at half of the fitted maximal effect.

Compound	Potency
O=c1[nH]c2ccccc2n1CCCN1CCC(n2c(=O)[nH]c3cc(Cl)ccc32)CC1	inactive
C[C@@H]1O[C@@H](O[C@H]2C[C@@H](O)[C@]3(CO)[C@H]4[C@H](O)C[C@]5(C)[C@@H](C6=CC(=O)OC6)CC[C@]5(O)[C@@H]4CC[C@]3(O)C2)[C@H](O)[C@H](O)[C@H]1O	0.0833 µM (active)
CNC(=O)c1ccc(N2C(=S)N(c3ccc(C#N)c(C(F)(F)F)c3)C(=O)C23CCC3)cc1F	20.9 µM (active)
Cc1cccc(C)c1NC(=O)CN1CCCC1=O	inactive
COC[C@@H](NC(C)=O)C(=O)NCc1ccccc1	inactive
CNCC(O)c1ccc(O)cc1 (configuration not stated)	inactive
CN(C)CCc1ccc(O)cc1	inactive
C[C@@H]1[C@@H](C(=O)C[C@H]2O[C@@H]3O[C@]4(C)CC[C@@H]5[C@H](C)CC[C@@H]([C@H]2C)[C@@]35OO4)O[C@@H]2O[C@]3(C)CC[C@H]4[C@H](C)CC[C@@H]1[C@@]24OO3	3.72 µM (active)
COc1ccc(C(=O)c2c(C)n(CCN3CCOCC3)c3ccccc23)cc1	inactive
C=C(C)[C@H]1Cc2c(ccc3c2O[C@@H]2COc4cc(OC)c(OC)cc4[C@@H]2C3=O)O1	2.09 µM (active)
Cc1sc2c(c1C)C(c1ccc(Cl)cc1)=N[C@@H](CC(=O)OC(C)(C)C)c1nnc(C)n1-2	1.48 µM (active)
O=C(O)C(=O)c1cn(Cc2ccccc2)c2ccc(-c3ccc(OC(F)(F)F)cc3)cc12	inactive
CNC(=O)N1N=C(c2ccc(N)cc2)c2cc3c(cc2CC1C)OCO3 (configuration not stated)	9.35 µM (active)
CC(O)(CS(=O)(=O)c1ccc(F)cc1)C(=O)Nc1ccc(C#N)c(C(F)(F)F)c1 (configuration not stated)	0.59 µM (active)
COc1ccc2c(c1OC)CN1CCc3cc4c(cc3C1C2)OCO4 (configuration not stated)	14.8 µM (active)

Experiment: qHTS Screen of the MIPE 4.0 Collection Against Ewings Sarcoma (TC71) (AID 1259253); further: nearly all actives have a fitted effect of over 40% in size
Conditions: TC71 Ewing sarcoma viability, CellTiter-Glo, 48 h; series mostly up to 45.8 µM
Summary of the method: as §1

Compound	Potency
O=c1[nH]c2ccccc2n1CCCN1CCC(n2c(=O)[nH]c3cc(Cl)ccc32)CC1	inactive
C[C@@H]1O[C@@H](O[C@H]2C[C@@H](O)[C@]3(CO)[C@H]4[C@H](O)C[C@]5(C)[C@@H](C6=CC(=O)OC6)CC[C@]5(O)[C@@H]4CC[C@]3(O)C2)[C@H](O)[C@H](O)[C@H]1O	0.0418 µM (active)
Cc1cccc(C)c1NC(=O)CN1CCCC1=O	inactive
COC[C@@H](NC(C)=O)C(=O)NCc1ccccc1	inactive
CNCC(O)c1ccc(O)cc1 (configuration not stated)	inactive
C[C@@H]1[C@@H](C(=O)C[C@H]2O[C@@H]3O[C@]4(C)CC[C@@H]5[C@H](C)CC[C@@H]([C@H]2C)[C@@]35OO4)O[C@@H]2O[C@]3(C)CC[C@H]4[C@H](C)CC[C@@H]1[C@@]24OO3	4.69 µM (active)
COC1(CS(=O)c2ccccc2)CCN(CCc2c[nH]c3ccc(F)cc23)CC1 (configuration not stated)	5.9 µM (active)
COc1ccc(C(=O)c2c(C)n(CCN3CCOCC3)c3ccccc23)cc1	inactive
C=C(C)[C@H]1Cc2c(ccc3c2O[C@@H]2COc4cc(OC)c(OC)cc4[C@@H]2C3=O)O1	4.69 µM (active)
Cc1sc2c(c1C)C(c1ccc(Cl)cc1)=N[C@@H](CC(=O)OC(C)(C)C)c1nnc(C)n1-2	1.48 µM (active)
Fc1ccc(C(OCCN2CCN(CCCc3ccccc3)CC2)c2ccc(F)cc2)cc1	18.7 µM (active)
Cn1cc(C2=C(c3cn(C4CCN(Cc5ccccn5)CC4)c4ccccc34)C(=O)NC2=O)c2ccccc21	6.62 µM (active)
CC(O)(CS(=O)(=O)c1ccc(F)cc1)C(=O)Nc1ccc(C#N)c(C(F)(F)F)c1 (configuration not stated)	2.35 µM (active)
Cc1cc(SCc2sc(-c3ccc(C(F)(F)F)c(F)c3)nc2C)ccc1OCC(=O)O	23.5 µM (active)

Experiment: qHTS Screen of the MIPE 4.0 Collection Against Ewings Sarcoma (EW8) (AID 1259255); further: nearly all actives have a fitted effect of over 35% in size
Conditions: EW8 Ewing sarcoma viability, CellTiter-Glo, 48 h; series mostly up to 45.8 µM
Summary of the method: as §1

Compound	Potency
C[C@@H]1O[C@@H](O[C@H]2C[C@@H](O)[C@]3(CO)[C@H]4[C@H](O)C[C@]5(C)[C@@H](C6=CC(=O)OC6)CC[C@]5(O)[C@@H]4CC[C@]3(O)C2)[C@H](O)[C@H](O)[C@H]1O	0.0372 µM (active)
Cc1cccc(C)c1NC(=O)CN1CCCC1=O	inactive
COC[C@@H](NC(C)=O)C(=O)NCc1ccccc1	inactive
CNCC(O)c1ccc(O)cc1 (configuration not stated)	inactive
CN(C)CCc1ccc(O)cc1	inactive
C[C@@H]1[C@@H](C(=O)C[C@H]2O[C@@H]3O[C@]4(C)CC[C@@H]5[C@H](C)CC[C@@H]([C@H]2C)[C@@]35OO4)O[C@@H]2O[C@]3(C)CC[C@H]4[C@H](C)CC[C@@H]1[C@@]24OO3	0.743 µM (active)
COc1ccc(C(=O)c2c(C)n(CCN3CCOCC3)c3ccccc23)cc1	inactive
C=C(C)[C@H]1Cc2c(ccc3c2O[C@@H]2COc4cc(OC)c(OC)cc4[C@@H]2C3=O)O1	2.96 µM (active)
Cc1sc2c(c1C)C(c1ccc(Cl)cc1)=N[C@@H](CC(=O)OC(C)(C)C)c1nnc(C)n1-2	16.6 µM (active)
Fc1ccc(C(OCCN2CCN(CCCc3ccccc3)CC2)c2ccc(F)cc2)cc1	20.9 µM (active)
Cn1cc(C2=C(c3cn(C4CCN(Cc5ccccn5)CC4)c4ccccc34)C(=O)NC2=O)c2ccccc21	10.5 µM (active)
O=C(O)C(=O)c1cn(Cc2ccccc2)c2ccc(-c3ccc(OC(F)(F)F)cc3)cc12	inactive
CC(O)(CS(=O)(=O)c1ccc(F)cc1)C(=O)Nc1ccc(C#N)c(C(F)(F)F)c1 (configuration not stated)	3.72 µM (active)
